# This is part of a sample that, as a whole, favours compounds with a hit. Of some 83,000 tested, about 20% had one in any assay.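 Percent growth is the endpoint: 0 to 100 indicates growth inhibition (40 means 60% inhibition), 0 means no net growth, and negative values indicate cell death.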 Activity calls are given as the source filed them. Rule for the calls: active = growth percent below 10; inactive = the rest.
# Tested on: M14 melanoma
# Assay: NCI-60 one-dose screen, 48 h (100 = growth as untreated, 0 = no growth, -100 = all killed)
# Settings: 10 µM unless noted
row,SMILES,growth
1,Cc1nn(-c2ccccc2)c(Oc2ccc(Cl)cc2)c1/C=N\N=c1/sc2ccccc2n1C,87.4% (inactive)
2,CC(C)Sc1nc(NNC(N)=S)c(C#N)c(-c2ccc(F)cc2)n1,104% (inactive)
3,NC(=O)c1ccc[n+](Cc2ccc(Cl)cc2Cl)c1,94.5% (inactive)
4,CCCCCCCC/C=C\CCCCCCCCOc1ccccc1CC(=O)NCC[N+](C)(C)C,57.4% (inactive)
5,O=C1Nc2ccccc2/C1=C/c1cn(C(=O)c2ccc(Cl)cc2)c2ccccc12,102% (inactive)
6,O=C1/C(=C\c2cccnc2)SC(=S)N1CCc1ccc(O)cc1,60.2% (inactive)
7,COc1ccc(C2C(c3nn[nH]n3)=C(N)Oc3c2ccc2ccccc32)cc1 (stereo unspecified),58.4% (inactive)
8,COc1ccc(NC(=O)CSc2nnc(-c3cc(-c4ccc(S(N)(=O)=O)cc4)nc4ccccc34)n2-c2ccccc2)cc1,86.1% (inactive)
9,COc1ccc(-c2csc(C3=C(O)CN(C(C)C)C3=N)n2)cc1OC,136% (inactive)
10,Cn1cc(-c2csc(-c3ccccc3)n2)c2cccnc21,-76.6% [100 µM] (active)
11,CCN1CCN(c2cc(C)nc(NCc3cc(Nc4ccnc5cc(Cl)ccc45)ccc3F)n2)CC1,-64.3% (active)
12,C#CCOc1nc(C)cc(C)c1C#N,98.1% (inactive)
13,Cc1cc(O)c(C2=NN(c3ccc(S(N)(=O)=O)cc3)C(c3ccccc3Cl)C2)cc1Cl (stereo unspecified),-11.9% (active)
14,N#Cc1c(-c2cccc(Cl)c2)cc(-c2cccc(Cl)c2)[nH]c1=O,57.9% (inactive)
15,N=c1sc(Cc2ccc(Cl)cc2)cn1CC(=O)c1ccc(F)cc1,43.1% (inactive)
16,COc1cc(CCC[P+](c2ccccc2)(c2ccccc2)c2ccccc2)cc2c1OCO2,30.8% (inactive)
17,CCCCc1ccc(Nc2ccc(Nc3ccc(CCCC)cc3S(=O)(=O)O)c3c2C(=O)c2ccccc2C3=O)c(S(=O)(=O)O)c1,101% (inactive)
18,COc1ccc2occ(C3=C(c4c[nH]c5ccccc45)C(=O)N(O)C3=O)c2c1,94.2% (inactive)
19,CC1(C)OC2C(CO[Si](C)(C)C(C)(C)C)OC(n3c(I)c(C#C[Si](C)(C)C)c(=O)[nH]c3=O)C2O1 (stereo unspecified),106% (inactive)

row,SMILES,growth
1,Cc1ccc(S(=O)(=O)NCC[C@@H]2C[C@H]2c2cc3ccccc3s2)cc1,108% (inactive)
2,NC[C@H](O)c1ccc(O)c(O)c1,95.9% (inactive)
3,C=C(C)[C@@H]1CC[C@]2(C(=O)NC3CCCCC3)CC[C@]3(C)[C@H](CC[C@@H]4[C@@]5(C)CCC(=O)C(C)(C)[C@@H]5CC[C@]43C)[C@@H]12,97.7% (inactive)
4,N=C1CCC(=N)c2c1c(O)c1ccccc1c2O,118% (inactive)
5,COC(=O)[C@]12CC[C@@H](C)[C@H](C)[C@@H]1C1=CC[C@@H]3[C@@]4(C)C(C=O)=C[C@@](C)(COC(C)=O)[C@@H]4C(=O)C[C@@]3(C)[C@]1(C)CC2,19.5% (inactive)
6,COc1cc(/C=N/Nc2ncc(-c3cc4cc5c(cc4o3)OCO5)s2)cc(OC)c1OC,26.3% (inactive)
7,OC(c1cccc(-n2ccc(C(F)(F)F)n2)c1)c1cnccc1NC1CCCCCC1 (stereo unspecified),-75.1% (active)
8,COc1ccc(-c2[nH]c(=S)n(C(CC3(C)NCC(=O)N3n3c(-c4ccccc4)cc(C)nc3=S)c3ccc(OC)cc3)c(=O)c2Br)cc1 (stereo unspecified),70.9% (inactive)
9,Cc1ccc(Cl)c(NS(=O)(=O)c2ccc(-c3cnc(C4CC4)o3)cc2)c1,2.07% (active)
10,O=C(NC(Cc1nnc2n(Cc3ccccc3)c(=O)c3c4c(sc3n12)CCCC4)c1ccc(Cl)cc1)c1ccccc1 (stereo unspecified),68% (inactive)
11,Cc1c(O)cc(-c2cnc(N/N=C\c3ccc(Cl)cc3)s2)c(O)c1C,96.2% (inactive)
12,CCN(CC)CCn1nc2c3c(cccc3c1=O)-c1ccccc1-2,28.4% (inactive)
13,Fc1c[c-]c(-c2ccccn2)c(F)c1.[CH3-].[Pt+2].c1ccc(P(C[PH+](c2ccccc2)c2ccccc2)c2ccccc2)cc1,-20% (active)
14,CCN1C(=O)N(CC)C2Nn3c(s/c(=C\c4cccc([N+](=O)[O-])c4)c3=O)=NC21 (stereo unspecified),22.2% (inactive)
15,N#C/C(=C/C=C/c1cccc(Cl)c1)S(=O)c1ccccc1 (stereo unspecified),-52.6% (active)
16,Oc1c(CN2CCCC2)cc(COCc2ccc(Br)cc2)c2cccnc12,-3.51% (active)
17,O=C(CCCCCCN1CC(=O)N2[C@@H](c3ccccc3Cl)c3[nH]c4ccccc4c3C[C@H]2C1=O)NO,49.3% (inactive)
18,COc1ccc(C2CC(c3cccc(OC)c3)=NN2C(=O)c2cc(OC)c(OC)c(OC)c2)cc1 (stereo unspecified),16.5% (inactive)
19,CCc1c2c(nc3ccc(OC(=O)OCc4ccc(B5OC(C)(C)C(C)(C)O5)cc4)cc13)-c1cc3c(c(=O)n1C2)COC(=O)[C@]3(O)CC,4.15% (active)

# Tested on: HCT-15 colon
# Assay: as above
# Settings: 10 µM unless noted
row,SMILES,growth
1,Cc1nn(-c2ccccc2)c(Oc2ccc(Cl)cc2)c1/C=N\N=c1/sc2ccccc2n1C,77.4% (inactive)
2,CC(C)Sc1nc(NNC(N)=S)c(C#N)c(-c2ccc(F)cc2)n1,95.9% (inactive)
3,NC(=O)c1ccc[n+](Cc2ccc(Cl)cc2Cl)c1,105% (inactive)
4,CCCCCCCC/C=C\CCCCCCCCOc1ccccc1CC(=O)NCC[N+](C)(C)C,56.6% (inactive)
5,O=C1Nc2ccccc2/C1=C/c1cn(C(=O)c2ccc(Cl)cc2)c2ccccc12,92.1% (inactive)
6,O=C1/C(=C\c2cccnc2)SC(=S)N1CCc1ccc(O)cc1,19.2% (inactive)
7,COc1ccc(C2C(c3nn[nH]n3)=C(N)Oc3c2ccc2ccccc32)cc1 (stereo unspecified),35% (inactive)
8,COc1ccc(NC(=O)CSc2nnc(-c3cc(-c4ccc(S(N)(=O)=O)cc4)nc4ccccc34)n2-c2ccccc2)cc1,89% (inactive)
9,COc1ccc(-c2csc(C3=C(O)CN(C(C)C)C3=N)n2)cc1OC,103% (inactive)
10,Cn1cc(-c2csc(-c3ccccc3)n2)c2cccnc21,-40.3% [100 µM] (active)
11,CCN1CCN(c2cc(C)nc(NCc3cc(Nc4ccnc5cc(Cl)ccc45)ccc3F)n2)CC1,15.9% (inactive)
12,C#CCOc1nc(C)cc(C)c1C#N,96% (inactive)
13,Cc1cc(O)c(C2=NN(c3ccc(S(N)(=O)=O)cc3)C(c3ccccc3Cl)C2)cc1Cl (stereo unspecified),34.8% (inactive)
14,N#Cc1c(-c2cccc(Cl)c2)cc(-c2cccc(Cl)c2)[nH]c1=O,44.9% (inactive)
15,N=c1sc(Cc2ccc(Cl)cc2)cn1CC(=O)c1ccc(F)cc1,50.4% (inactive)
16,COc1cc(CCC[P+](c2ccccc2)(c2ccccc2)c2ccccc2)cc2c1OCO2,106% (inactive)
17,CCCCc1ccc(Nc2ccc(Nc3ccc(CCCC)cc3S(=O)(=O)O)c3c2C(=O)c2ccccc2C3=O)c(S(=O)(=O)O)c1,104% (inactive)
18,COc1ccc2occ(C3=C(c4c[nH]c5ccccc45)C(=O)N(O)C3=O)c2c1,100% (inactive)
19,CC1(C)OC2C(CO[Si](C)(C)C(C)(C)C)OC(n3c(I)c(C#C[Si](C)(C)C)c(=O)[nH]c3=O)C2O1 (stereo unspecified),93% (inactive)

row,SMILES,growth
1,Cc1ccc(S(=O)(=O)NCC[C@@H]2C[C@H]2c2cc3ccccc3s2)cc1,101% (inactive)
2,NC[C@H](O)c1ccc(O)c(O)c1,104% (inactive)
3,C=C(C)[C@@H]1CC[C@]2(C(=O)NC3CCCCC3)CC[C@]3(C)[C@H](CC[C@@H]4[C@@]5(C)CCC(=O)C(C)(C)[C@@H]5CC[C@]43C)[C@@H]12,97.1% (inactive)
4,N=C1CCC(=N)c2c1c(O)c1ccccc1c2O,108% (inactive)
5,COC(=O)[C@]12CC[C@@H](C)[C@H](C)[C@@H]1C1=CC[C@@H]3[C@@]4(C)C(C=O)=C[C@@](C)(COC(C)=O)[C@@H]4C(=O)C[C@@]3(C)[C@]1(C)CC2,21.5% (inactive)
6,COc1cc(/C=N/Nc2ncc(-c3cc4cc5c(cc4o3)OCO5)s2)cc(OC)c1OC,35.7% (inactive)
7,OC(c1cccc(-n2ccc(C(F)(F)F)n2)c1)c1cnccc1NC1CCCCCC1 (stereo unspecified),-39.2% (active)
8,COc1ccc(-c2[nH]c(=S)n(C(CC3(C)NCC(=O)N3n3c(-c4ccccc4)cc(C)nc3=S)c3ccc(OC)cc3)c(=O)c2Br)cc1 (stereo unspecified),39.9% (inactive)
9,Cc1ccc(Cl)c(NS(=O)(=O)c2ccc(-c3cnc(C4CC4)o3)cc2)c1,16.9% (inactive)
10,O=C(NC(Cc1nnc2n(Cc3ccccc3)c(=O)c3c4c(sc3n12)CCCC4)c1ccc(Cl)cc1)c1ccccc1 (stereo unspecified),68.3% (inactive)
11,Cc1c(O)cc(-c2cnc(N/N=C\c3ccc(Cl)cc3)s2)c(O)c1C,85% (inactive)
12,CCN(CC)CCn1nc2c3c(cccc3c1=O)-c1ccccc1-2,17.1% (inactive)
13,Fc1c[c-]c(-c2ccccn2)c(F)c1.[CH3-].[Pt+2].c1ccc(P(C[PH+](c2ccccc2)c2ccccc2)c2ccccc2)cc1,-51.4% (active)
14,CCN1C(=O)N(CC)C2Nn3c(s/c(=C\c4cccc([N+](=O)[O-])c4)c3=O)=NC21 (stereo unspecified),31.8% (inactive)
15,N#C/C(=C/C=C/c1cccc(Cl)c1)S(=O)c1ccccc1 (stereo unspecified),-69.4% (active)
16,Oc1c(CN2CCCC2)cc(COCc2ccc(Br)cc2)c2cccnc12,-39.6% (active)
17,O=C(CCCCCCN1CC(=O)N2[C@@H](c3ccccc3Cl)c3[nH]c4ccccc4c3C[C@H]2C1=O)NO,97.5% (inactive)
18,COc1ccc(C2CC(c3cccc(OC)c3)=NN2C(=O)c2cc(OC)c(OC)c(OC)c2)cc1 (stereo unspecified),30.9% (inactive)
19,CCc1c2c(nc3ccc(OC(=O)OCc4ccc(B5OC(C)(C)C(C)(C)O5)cc4)cc13)-c1cc3c(c(=O)n1C2)COC(=O)[C@]3(O)CC,9.28% (active)
